For nine molecules, Potency, max response and outcome results are on record in PubChem BioAssay (NCATS).

Each structure is given as a SMILES string. Inconclusive results are not listed. Values without a mark were called inactive. Active and inactive are the calls of the source. Calls come from the whole dose curve; as a rule, active = well fitted inhibition curve with a large enough effect; inconclusive = small, poorly fitted or top-dose-only effect; inactive = flat fitted curve, though single readings scatter.

For one experiment, the system named is GB4. The experiment can be described thus: qHTS profiling for inhibitors of Plasmodium falciparum proliferation (AID 504749). Note: potency is the fitted concentration of half-maximal effect. The following applies: P. falciparum in erythrocytes, SYBR Green DNA, 72 h; series mostly up to 28.7 µM. The method in brief: (§1)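 Each compound contacts P. falciparum-infected red blood cells for 72 h at 37 C; lysis buffer (Tris, EDTA, saponin, Triton X, SYBR Green I) is added and fluorescence measured next morning; values normalized to controls.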

In a further experiment the test system is ICS. Described as above. Particulars: P. falciparum in erythrocytes, SYBR Green DNA, 72 h; series mostly up to 28.7 µM. In short, it runs like this: as §1
Another experiment relates to JCK. The description is as above. Particulars: P. falciparum in erythrocytes, SYBR Green DNA, 72 h; series mostly up to 28.7 µM. In short, it runs like this:
as §1

In a further experiment the test system is P94_40. The experiment is described as above. The following applies: P. falciparum in erythrocytes, SYBR Green DNA, 72 h; series mostly up to 28.7 µM. In short, it runs like this: as §1
For another experiment, the system named is PC49. The description is as above. Particulars: P. falciparum in erythrocytes, SYBR Green DNA, 72 h; series mostly up to 28.7 µM. In short, it runs like this:
as §1

The subject of another experiment is W2. The description is as above. The following applies: P. falciparum in erythrocytes, SYBR Green DNA, 72 h; series mostly up to 28.7 µM. The method in brief:
as §1

For another experiment, the system named is CRL-7250. The experiment can be described thus: Cytotoxic Profiling of Annotated Libraries Using Quantitative High-Throughput Screening (AID 1296008). For max response: % is set by controls: 0 for no effect and ±100 for the full control effect. Particulars: Five cell lines viability, CellTiter-Glo ATP luminescence, 48-72 h; max response: stronger effect = lower value. The method in brief:
(§2)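 Cells exposed to compounds for 48 or 72 hr at 37 degrees Celsius. Viability read as ATP-coupled luminescence with CellTiter-Glo after 10 min at room temperature.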

The test system of another experiment is HaCat. Described as above. Particulars: Five cell lines viability, CellTiter-Glo ATP luminescence, 48-72 h; max response: stronger effect = lower value. The method in brief: as §2
The subject of a further experiment is KB-3-1. The description is as above. The following applies: Five cell lines viability, CellTiter-Glo ATP luminescence, 48-72 h; max response: stronger effect = lower value. In short, it runs like this:
as §2

The test system of a further experiment is HB3. The experiment is described as follows: qHTS profiling for inhibitors of Plasmodium falciparum proliferation (AID 504749). Note: potency is the fitted concentration of half-maximal effect. Particulars: P. falciparum in erythrocytes, SYBR Green DNA, 72 h; series mostly up to 28.7 µM. In short, it runs like this: as §1
Another experiment deals with N140. The description is as above. Particulars: P. falciparum in erythrocytes, SYBR Green DNA, 72 h; series mostly up to 28.7 µM. The method in brief:
as §1

A further experiment deals with P93_24. The description is as above. Particulars: P. falciparum in erythrocytes, SYBR Green DNA, 72 h; series mostly up to 28.7 µM. In short, it runs like this: as §1
A further experiment concerns PAD. Described as above. Particulars: P. falciparum in erythrocytes, SYBR Green DNA, 72 h; series mostly up to 28.7 µM. In short, it runs like this:
as §1

The test system of another experiment is PC15. Described as above. The following applies: P. falciparum in erythrocytes, SYBR Green DNA, 72 h; series mostly up to 28.7 µM. The method in brief: as §1
For a further experiment, the system named is PC26. The experiment is described as above. Particulars: P. falciparum in erythrocytes, SYBR Green DNA, 72 h; series mostly up to 28.7 µM. In short, it runs like this: as §1
For another experiment, the system named is SC27B. The experiment is described as above. Particulars: P. falciparum in erythrocytes, SYBR Green DNA, 72 h; series mostly up to 28.7 µM. In short, it runs like this: as §1
In a further experiment the test system is TAB109. The experiment is described as above. Particulars: P. falciparum in erythrocytes, SYBR Green DNA, 72 h; series mostly up to 28.7 µM. The method in brief: as §1
The subject of the next experiment is TAB113. Described as above. Particulars: P. falciparum in erythrocytes, SYBR Green DNA, 72 h; series mostly up to 28.7 µM. The method in brief:
as §1

The next experiment has as its system TAB165. Described as above. Particulars: P. falciparum in erythrocytes, SYBR Green DNA, 72 h; series mostly up to 28.7 µM. The method in brief: as §1
Note: nearly all actives have a fitted effect of over 60% in size.

`CC(C)(C)NCC(O)c1ccccc1Cl` (stereo unspecified): the Potency in the experiment with GB4 is 13.5 µM (active); in the experiment with ICS it was 7.08 µM (active); in the experiment with P94_40, 11.2 µM (active); in the experiment with PC49 it was 12.6 µM (active); with W2, 6.01 µM (active). Also, in the experiment on JCK, the Potency entry was “inactive”. Besides, the max response with CRL-7250 is -15.1%; in the experiment with HaCat, -8.54%; in the experiment with KB-3-1, 2.34%.
On to `CCCN(CCC)C(=O)Cc1c(-c2ccc(Cl)cc2)nc2ccc(Cl)cn12`, for which the max response in the experiment with CRL-7250 was 0.585%; in the experiment on HaCat, -9.95%; in the experiment with KB-3-1, -8.04%.
Regarding `CCN[C@H](C)Cc1cccc(C(F)(F)F)c1`, the max response in the experiment with CRL-7250 is -0.312%; in the experiment with KB-3-1, -19.7%. Besides, the molecule was classed as inactive in the experiment on HaCat.
For `Nc1ccccc1`, in that order: -1.03%, -12% and “inactive”.
With `Nc1ccccc1C(=O)O`, the Potency entry in the experiment on GB4, in the experiment with HB3, in the experiment with ICS, in the experiment on JCK, with N140 and in the experiment with P93_24 was “inactive” throughout. Also, the Potency entry in the experiment on P94_40, in the experiment with PAD, with PC15, in the experiment with PC26, in the experiment on PC49 and with SC27B was “inactive” each time. Besides, the Potency result in the experiment on TAB109, in the experiment with TAB113, in the experiment on TAB165 and in the experiment with W2 was “inactive” throughout. Besides, the max response with CRL-7250 was -2.31%; in the experiment with KB-3-1 it was -19.2%. Also, in the experiment on HaCat, the result was inactive.
With `C[C@]12CCC(=O)C=C1CC[C@@H]1[C@@H]2CC[C@]2(C)C(=O)CC[C@@H]12`, the Potency entry in the experiment on GB4, in the experiment with HB3, in the experiment with ICS, in the experiment with JCK, with N140 and with P93_24 was “inactive” throughout. In addition, the Potency entry in the experiment on P94_40, with PC15, with PC26, in the experiment on PC49, in the experiment with SC27B and with TAB109 was “inactive” throughout. Also, the Potency entry in the experiment on TAB113, in the experiment on TAB165 and with W2 was “inactive” each time. Besides, the max response was -5.91% in the experiment with CRL-7250, -13.1% in the experiment with HaCat and -6.1% in the experiment with KB-3-1.
`COP(=S)(OC)Oc1ccc(S(=O)(=O)N(C)C)cc1`: the Potency entry in the experiment with GB4, in the experiment on HB3, with ICS, in the experiment on JCK, with N140 and in the experiment on P93_24 was “inactive” in each case. Further, the Potency result in the experiment on P94_40, in the experiment on PAD, with PC15, in the experiment on PC26, with PC49 and with SC27B was “inactive” in each case. Further, the Potency result in the experiment with TAB109, in the experiment with TAB113, in the experiment with TAB165 and with W2 was “inactive” in each case. Moreover, the max response is 4.64% with CRL-7250, -5.18% in the experiment on HaCat and -10.7% in the experiment with KB-3-1.
For `O=C1OC(c2ccc(O)c(S(=O)(=O)O)c2)(c2ccc(O)c(S(=O)(=O)O)c2)c2c(Br)c(Br)c(Br)c(Br)c21`, the Potency result in the experiment with GB4, in the experiment with HB3, in the experiment with ICS, in the experiment on JCK, in the experiment with N140 and in the experiment on P93_24 was “inactive” each time. Also, the Potency result in the experiment on P94_40, with PAD, with PC15, in the experiment on PC26, with PC49 and in the experiment with SC27B was “inactive” each time. The Potency result in the experiment with TAB109, with TAB113, in the experiment with TAB165 and in the experiment on W2 was “inactive” each time. The max response in the experiment with CRL-7250 is -1.01%; in the experiment with KB-3-1, 10.3%. The outcome with HaCat was inactive.
With `O=C(CCCN1CCC2(CC1)C(=O)NCN2c1ccccc1)c1ccc(F)cc1`, the figures for the max response in the experiment with CRL-7250 and in the experiment on KB-3-1 were -1.53% and -7.2%, respectively. Moreover, the call with HaCat was inactive.
